From PubChem BioAssay (NCI)
Values joined by “and” are separate entries in the source; they are usually repeats but may differ in a detail not shown here. Identical values can stand only once. About 83,000 compounds went through this panel and 20% of them were active in at least one assay; those are over-represented in the sample as a whole.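 Each cell line was grown in a 96-well plate and treated with one concentration of compound for 48 hours. Values below 10 were considered active.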 Unmarked numbers belong to inactive results. Active and inactive are the calls of the source.

Columns and labels:
Test in all cases: NCI-60 one-dose screen, 48 h (100 = growth as untreated, 0 = no growth, -100 = all killed)
Conditions in all cases: 10 µM unless noted
SR leukemia = system: SR leukemia
RPMI-8226 leukemia = system: RPMI-8226 leukemia
OVCAR-8 ovarian = system: OVCAR-8 ovarian
OVCAR-5 ovarian = system: OVCAR-5 ovarian
OVCAR-4 ovarian = system: OVCAR-4 ovarian
SK-OV-3 ovarian = system: SK-OV-3 ovarian
IGROV1 ovarian = system: IGROV1 ovarian
OVCAR-3 ovarian = system: OVCAR-3 ovarian
HS 578T breast = system: HS 578T breast
NCI/ADR-RES ovarian = system: NCI/ADR-RES ovarian

| Compound | growth (SR leukemia) | growth (RPMI-8226 leukemia) | growth (OVCAR-8 ovarian) | growth (OVCAR-5 ovarian) | growth (OVCAR-4 ovarian) | growth (SK-OV-3 ovarian) | growth (IGROV1 ovarian) | growth (OVCAR-3 ovarian) | growth (HS 578T breast) | growth (NCI/ADR-RES ovarian) |
| --- | --- | --- | --- | --- | --- | --- | --- | --- | --- | --- |
| COc1cc(/C=N/NC(=O)c2ccc(OCc3nc4ccc(C)cc4[nH]3)cc2)cc(OC)c1OC | 0.64% (active) | 7.31% (active) | -30.8% (active) | 88% | 71.9% | 106% | 50.5% | 29.5% | 63.1% | 91.6% |
| COc1ccc(N=Nc2c(N)nn3c(-c4ccc([N+](=O)[O-])cc4)ccnc23)cc1 | 98.2% | 94% | 107% | 113% | 92.8% | 106% | 104% | 113% | 89% | 97.8% |
| O=C(Nc1ccc(S(=O)(=O)N2CCCCC2)cc1)C(Cl)Cl | 95.7% | 110% | 111% | 127% | 104% | 118% | 135% | 114% | 119% | 114% |
| Cc1ccccc1Nc1nnc(-c2c[nH]c3ccccc23)o1 | 15.5% | 7.25% (active) | 18.9% | 33.4% | 79.9% | 17.6% | 20.8% | 7.3% (active) | -2.08% (active) | -20.2% (active) |
| CC(=O)Nc1cccc(-n2c(COc3ccc(I)cc3)nc3ccccc32)c1 | 56.2% and 104% | 75.8% and 110% | 97.1% and 117% | 103% and 113% | 74.9% and 109% | 96.8% and 111% | 86.1% and 113% | 88.8% and 87.7% | 62.4% and 115% | 76.6% and 111% |
| COc1ccc(-c2cc(-c3cc(OC)c(OC)c(OC)c3)[nH]c(=O)c2C#N)cc1 | 80.8% | 72.2% | 13.4% | 79.1% | 7.74% (active) | 30.7% | 36.7% | 102% | 24.2% | 42.2% |
| Clc1ccccc1Nc1nnc(-c2c[nH]c3ccccc23)o1 | 15.7% | 4.23% (active) | 13.4% | 29.8% | 73.2% | 22.1% | 19.4% | 9.25% (active) | 18.2% | -18.8% (active) |
| COc1ccc(NC(=O)CSc2nnc(-c3ccc(-c4nc5ccc(Cl)cc5[nH]4)cc3)o2)cc1 | 18.5% | 46.3% | 2.41% (active) | 59.8% | 33.8% | 55% | 59.6% | 41% | 24.7% | 48% |
| O=C(c1ccc(Cl)cc1)C1[C@H](c2ccccc2Cl)[C@@H](c2ccccc2)NC12C(=O)Nc1ccc(Br)cc12 (stereo not given in full) | -54.4% (active) | 2.44% (active) | -76.9% (active) | -91.5% (active) | -33.3% (active) | -7.68% (active) | -59.8% (active) | -48.3% (active) | -36% (active) | -87% (active) |
| Cc1ccc(O)cc1Nc1nc(SCCN2CCOCC2)nc2c1cnn2CC(Cl)c1ccc(Br)cc1 (stereo not given) | -29.4% (active) | 16.8% | 20.7% | 18.8% | 32.3% | 43.9% | -1.66% (active) | 26.5% | -25.8% (active) | 7.37% (active) |
| O=C1CC(c2ccc(I)cc2)OC2C=Cc3ccccc3C12 (stereo not given) | 88.9% | 87.2% | 104% | 115% | 96.7% | 96.7% | 119% | 125% | 104% | 104% |
| CCCn1c(NC(=O)c2cccc(C(N)=O)c2)nc2cc(CN3CCCCC3)ccc21 | 41.5% | 80.7% | 117% | 99% | 90.2% | 83.4% | 88.5% | 101% | 119% | 114% |
| O=C(NC(=S)N1CCN(c2ncnc3c2cnn3-c2ccccc2)CC1)c1ccc(F)cc1 | 8.59% (active) | 76.3% | 67.8% | 92.8% | 45.8% | 69.1% | 79.4% | 113% | 70.5% | 71.8% |
| O=C(Nc1nc2ccc([N+](=O)[O-])cc2s1)Nc1ccccc1F | 15.1% | -19.2% (active) | 15.1% | 15.5% | 16.6% | -14.2% (active) | 21.7% | 24.6% | 0.171% (active) | 7.3% (active) |
| ClC(Cn1ncc2c(Nc3cccc(Br)c3)nc(SCCN3CCOCC3)nc21)c1ccc(Br)cc1 (stereo not given) | -26.7% (active) | 1.13% (active) | 10.2% | 18.1% | 34.6% | 19.4% | 28.3% | 33.2% | -19.9% (active) | 0.769% (active) |
| Cc1cc(C2(c3cc(C)c(OCC(O)CNc4c(C)n(C)n(-c5ccccc5)c4=O)cc3C(C)C)OC(=O)c3ccccc32)c(C(C)C)cc1OCC(O)CNc1c(C)n(C)n(-c2ccccc2)c1=O (stereo not given) | 5.65% (active) | 24.4% | 33.1% | 50.9% | 38.6% | 67.5% | 43.1% | 15.5% | 22.1% | 58% |
| COc1ccccc1Nc1nnc(-c2c[nH]c3ccccc23)o1 | 1.74% (active) | -12.4% (active) | 11.8% | 32.1% | 64.3% | 15.4% | 16.8% | 12.9% | 9.82% (active) | -35.9% (active) |
| CC1=C(C(=O)OCc2ccccc2)C(c2cccc3ccccc23)n2c(nc3ccccc32)N1 (stereo not given) | 19% | 15.3% | 31.2% | 41% | 46.7% | 25.2% | 31.3% | -6.62% (active) | 5.52% (active) | -6.92% (active) |
| CN(C)CCCc1ccc(Nc2cnn(C)c(=O)c2Cl)cc1 | 62.2% | 102% | 106% | 126% | 100% | 131% | 104% | 105% | 105% | 109% |
| O=C(NNC(=O)c1ccc(OCc2nc3ccc(Cl)cc3[nH]2)cc1)Nc1ccc(Cl)c(C(F)(F)F)c1 | 50.3% | 35.9% | 19.1% | 76.4% | 80.1% | 92.4% | 69.6% | 51.8% | 57.2% | 95.4% |
| C#CCN(C)CCCOc1ccc(N(C)C(=O)c2cc(C(C)C)c(O)cc2O)cc1Cl | -13.5% (active) | 8.9% (active) | 9.81% (active) | 29.4% | 36.1% | 16.2% | 11.4% | 30.7% | 26.3% | -5.62% (active) |
| C[C@@H]1CN(c2ccc3ncc(C#Cc4cncc(C(=O)Nc5ccc(CN6CCN(C)CC6)c(C(F)(F)F)c5)c4)n3n2)C[C@@H](C)O1 | -27.6% (active) | -65% (active) | -71.8% (active) | -54.2% (active) | -61.5% (active) | -80.1% (active) | -56.3% (active) | -60.6% (active) | -49.2% (active) | -85.1% (active) |
| Cc1nn(-c2ccccc2)c2nc(C)n(C(=O)N/N=C/c3ccccc3)c(=O)c12 | 115% | 103% | 101% | 101% | 101% | 95.5% | 97.6% | 118% | 84.3% | 100% |
| COc1cccc(/C=C/c2nc3ccccc3c(=O)n2CC(=O)Nc2ccccc2)c1 | 90% | 71.3% | 21.9% | 65.9% | -1.67% (active) | 54.2% | 61% | 74.6% | 3.02% (active) | 33% |
| COc1ccc(S(=O)(=O)Nc2ccc(-c3ccc4c(c3)NC(=O)/C4=C\c3ccc[nH]3)cc2)cc1OC | 8.03% (active) | 39.4% | 1.66% (active) | 18.5% | 8.08% (active) | 27.1% | 29.3% | 57.2% | 23.4% | 22.1% |
| Cn1ncc2c(N)nc(Oc3ccccc3-c3ccccc3)nc21 | -4.14% (active) | 19.4% | 36.2% | 66.8% | 58.3% | 110% | 38.6% | 27.9% | 40.9% | -9.01% (active) |
